# IL-2 act: activates IL-2 in a cell-based reporter assay | IL-2 activation reporter assay, cell-based qHTS; stimulated with anti-CD3/CD4/CD28 beads; in transgenic mouse T cells | activation, % (series mostly up to about 46 µM) | 360,000 compounds, 0.065% hits | AID 652025; in the data active = activation above about 50%; inconclusive = mostly about 30% to 49%; also: 0% is about no effect
#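 Quantitative HTS in unstimulated transgenic mouse T cells, with memory T cells as non-tolerant control and PMA/ionomycin as tolerance-bypass control. Compound pretreatment lasted 60 minutes before 18 h bead stimulation; EGFP/DsRed fluorescence read.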
# Nrf2 block: inhibitors of Nrf2 signaling | AID 504444 | Potency, µM (top dose mostly 46 µM), for the others: at the highest dose activity change, negative = inhibition, usual class: inhibitors | A549 ARE-Fluc reporter, luciferase luminescence, 18-24 h | 360,000 compounds, 2.1% hits; also: potency is read from the fitted curve at half-maximal effect; % is scaled to controls: 0 for no effect and ±100 for the full control effect; nearly all actives have a fitted effect of over 60% in size
#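 Nrf2 activity is the BugLite luminescence, read 15 min after reagent at room temperature, following CellTiter-Fluor cytotoxicity readout (30 min, 37C). Compound titrations were applied for 18-24 h to 5000 A549 ARE_Fluc cells/well in 5% FBS OPTI-MEM.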
# Nrf2 activator: activates Nrf2 signaling | AREc32 ARE-luciferase reporter (MCF7-derived line), luminescence, 24 h | Potency, µM (highest dose often 46.1 µM), for inactives: top-dose activation, actives largely listed as activators | 410,000 compounds, 0.31% hits | AID 624171; also: potency is read from the fitted curve at half-maximal effect; % of control where 0% means no effect; nearly all actives have a fitted effect of over 65% in size
#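 AREc32 cells carrying an ARE-driven firefly luciferase, 1000 cells/well in OPTI-MEM with 5% FBS, dosed after overnight attachment and incubated 24 hr at 37 deg C. Steady-Glo luminescence read after 30 min at RT.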
# A549 viability: kills or reduces viability of A549 cells in Nrf2 counter-screen; AID 504648; Potency, µM (highest dose often 46 µM), for the others: top-dose activity change, negative = cytotoxicity, usual class: inhibitors; A549 ARE-Fluc cells, CellTiter-Fluor viability, 18-24 h; 390,000 compounds, 0.16% hits; also: potency is read from the fitted curve at half-maximal effect; % is scaled to controls: 0 for no effect and ±100 for the full control effect
#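 A549 ARE_Fluc cells in 5% FBS OPTI-MEM were exposed to compounds in concentration-response for 18-24 h at 37 deg C. Viability was read by CellTiter-Fluor fluorescence (Ex 405/Em 525) after 30 min, before the luciferase read.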
# Starred values were filed as active, the others as inactive; u = inconclusive; x = not tested or not shown; [ ] = another dose, or the depositor's remark. Compounds with a hit are over-represented: about 2.3% of the library has one in this group of screens. Unless noted, calls follow the shape of the dose curve; as a rule, active = well fitted curve in the direction sought with a large enough effect; inconclusive = small, poorly fitted or top-dose-only effect, or another doubt; inactive = no such curve, though single readings can be large; an effect the other way counts as inactive or inconclusive.
SMILES,IL-2 act,Nrf2 block,Nrf2 activator,A549 viability
Clc1ccc(Nc2nc(-c3ccccc3)c3cc(Cl)ccc3n2)cc1,x,8.9%,-0.3%,10.7%
Cc1ccccc1OCCCCn1c(CCNC(=O)C(C)(C)C)nc2ccccc21,x,23.1µM*,3.1%,-25.5%
Cc1ccc(C(=O)c2cnc3cc4c(cc3c2S(=O)(=O)c2ccccc2)OCCO4)cc1,-1.4,u,12.6µM*,2.7%
CC(C)Cn1c(N)c(C(=O)CSc2ccccc2)c(=O)n(C)c1=O,-0.8,u,2.1%,-2.5%
O=C(CN1CCC(Cc2ccccc2)CC1)NCCc1ccc(F)cc1,6.7,u,0.1%,u
Cc1ccccc1NC(=O)C1CCN(S(=O)(=O)c2ccc3c(c2)NC(=O)C(C)S3)CC1 (configuration not stated),-3.8,-12.3%,0.0%,-1.8%
COc1ccc(NC(=O)c2ccc(-c3csc(C)n3)cc2)cc1,-1.4,20.6µM*,0.1%,-18.4%
Cc1c(C(=O)NCc2ccco2)oc2ccccc12,-1.2,2.5%,14.1µM*,4.9%
O=[N+]([O-])c1ccc(O)c(-c2cc(C(F)(F)F)nc(-c3ccccc3)n2)c1,-1.1,u,-1.2%,8.2µM*
COc1ccc(-c2nc3ccccc3n2Cc2ccccc2)cc1COc1ccc(NC(C)=O)cc1,x,u,x,-8.3%
CCOc1ccc(NC(=O)Cn2c(=O)n(Cc3ccc(C(=O)NCc4ccc(C)cc4)cc3)c(=O)c3ccccc32)cc1,x,18.4µM*,0.0%,-13.8%
CC[C@@H](C(=O)[C@@H](C)[C@@H](O)[C@H](C)CCc1ccc(C)c(O)c1C(=O)O)[C@H]1O[C@](CC)([C@H]2CC[C@](O)(CC)[C@H](C)O2)C[C@@H]1C,-0.1,5.17µM*,-3.0%,6.51µM*
Cc1ccc(NC(=O)c2ccc(CNS(=O)(=O)c3ccc4c(c3)C(C)(C)C(=O)N4C)cc2)cc1,x,0.0%,5.3%,3.2%
O=C(c1ccco1)N1CCN(c2nc(C3CC3)nc3c2nnn3Cc2ccccc2Cl)CC1,0.0,16.4µM*,2.3%,0.8%
C=CCn1c(SCC(=O)Nc2cccc(S(N)(=O)=O)c2)nc2sc(C)c(C)c2c1=O,-0.6,16.4µM*,4.0%,u
Cc1ccc(NC(=O)c2cc(-c3cccs3)nc3ccccc23)c(C)c1,x,-7.7%,4.6%,-1.8%
Cc1nn(C)cc1[C@@H]1C[C@H]2CN(Cc3cccc(Cl)c3)C(=O)[C@]23CCCN13,-0.6,2.5%,2.5%,4.3%
Cc1cc(C)c(-n2c(SCCS(=O)(=O)c3ccc(F)cc3)n[nH]c2=O)c(C)c1,-0.7,1.1%,8.91µM*,0.0%
CCOC(=O)CCCC(=O)Nc1ncnc2c1C(c1ccccc1)c1c(ccc3ccccc13)O2 (configuration not stated),6.5,u,-2.9%,u
COc1cccc(CNC(=O)C2CCCN(S(=O)(=O)N(C)c3ccc(F)cc3)C2)c1OC (configuration not stated),x,25.9µM*,-0.3%,-11.2%
O=S(=O)(c1ccccc1)N1CCN(C(=S)NC2CCCC2)CC1,-0.1,5.8%,-0.4%,u
O=C(Nc1ccc2ccccc2n1)c1ccccc1Br,-0.2,u,11.2µM*,0.4%
CC(C)n1cnc2c(Nc3cccc(Cl)c3)nc(NCCCO)nc21,0.6,u,-4.5%,u
CC1(C)C(=O)N(CC(=O)Nc2ccc(OC(F)(F)F)cc2)c2ccccc21,x,x,5.3%,-0.7%
COC(=O)c1cccc(NC(=S)NCCC2=CCCCC2)c1,4.6,23.1µM*,4.3%,-8.2%
SMILES,IL-2 act,Nrf2 block,Nrf2 activator,A549 viability
Fc1ccc(C2=CC(c3ccco3)n3nnnc3N2)cc1 (configuration not stated),0.8,u,12.6µM*,-10.8%
C=C1C(O)[C@@H]2O[C@]3(CC[C@H](/C=C/C(C)[C@@H]4CC(C)=CC5(O[C@H](C[C@@](C)(O)CO)CCC5O)O4)O3)CC[C@H]2O[C@@H]1C(O)CC(C)[C@H]1OC2(CCCCO2)CCC1C (some centres not stated),-0.1,u,u,u
CCOC(=O)[C@H]1[C@H]2COc3ccc(Br)cc3[C@H]2N2C(=O)CN(Cc3ccc(Cl)cc3)C(=O)[C@@]12C,-0.7,25.9µM*,4.8%,-11.6%
Cc1nnc(SCC(=O)N/N=C/c2cn(-c3ccccc3)nc2-c2ccccc2)n1-c1ccccc1,-1.3,16.4µM*,2.3%,-29.2%
O=[N+]([O-])c1ccc(N/N=C/c2sc(N3CCOCC3)nc2-c2ccccc2)c(S(=O)(=O)Nc2ccccc2Cl)c1,0.4,2.59µM*,0.1%,9.2µM*
CCN(CC)c1ccc(N=Nc2nn(C)c(C)c2[N+](=O)[O-])cc1,-2.7,u,3.2%,20.6µM*
CCc1nn(CC(=O)Nc2cccc(C(C)=O)c2)c(=O)c2cc3sccc3n12,x,u,3.6%,-11.9%
CCN1CCN(c2ccc(NC(=O)c3cccc(S(=O)(=O)N4CCCC4)c3)cc2)CC1,-1.6,6.6%,4.2%,-1.3%
CCOc1ccccc1CN(CCc1ccc2c(c1)OCO2)Cc1cccc(OC)c1OC,x,5.2%,-0.2%,-20.7%
COc1cccc(CN(C)C(=O)c2ccc(Cl)c(S(=O)(=O)N3CCCCCC3)c2)c1OC,-0.5,18.4µM*,1.2%,-15.9%
Cc1cccc(C)c1NC(=O)Cn1nc(C)c2sc3ccccc3c2c1=O,x,20.6µM*,0.3%,3.8%
CC(C)Cn1nc(NC(=O)c2cccs2)c2cc3ccccc3nc21,1.8,16.4µM*,-0.1%,3.9%
N#C/C(=C\c1ccccc1)C(=O)NCCN1CCOCC1,0.0,2.1%,0.3%,0.6%
Cc1cccc(N2CCN(C(=O)CN3CCSc4ccccc43)CC2C)c1 (configuration not stated),x,x,-0.1%,-4.8%
CC(=O)c1ccc(NC(=O)Nc2ccc3snnc3c2)cc1,x,u,13.2%,3.3%
CCN(Cc1ccccc1)S(=O)(=O)c1ccc(C(=O)N(CCCN(C)C)c2nc3cc4c(cc3s2)OCO4)cc1,-2.2,-15.3%,-3.5%,-16.9%
O=C(NCC(c1cccnc1)N1CCOCC1)C(=O)Nc1ccc(F)cc1 (configuration not stated),x,23.1µM*,1.3%,-6.1%
Cc1ccc(-n2nc3c(=O)n(C(C)C(=O)NCc4ccccc4C)nc(C)c3c2C)cc1 (configuration not stated),x,5.17µM*,-0.8%,-8.8%
Cc1nc(N2CCN(C(=O)c3ccco3)CC2)c2c3c(sc2n1)CCCC3,-2.8,u,0.4%,-22.5%
CCn1c(SCC(=O)Nc2ccc(OCc3ccccc3)cc2)nnc1-c1ccco1,-2.9,14.6µM*,0.8%,u
CC(C)N(C(=O)[C@H]1C[C@H](CC(=O)NCC23CC4CC(CC(C4)C2)C3)C(=O)N2CCc3c([nH]c4cc(CCC(=O)N(C)C)ccc34)[C@]12C)C(C)C,-0.5,20.6µM*,-1.4%,u
Cc1sc2ncnc(Sc3nnnn3-c3ccccc3)c2c1C,-2.3,u,8.91µM*,1.6%
Cc1cc2c(s1)c1cnn(Cc3ccc(F)c(F)c3F)c(=O)c1n2C,x,-4.1%,x,2.0%
COc1ccccc1OCC(=O)Nc1ccc(CSc2ccccc2)cc1C,-0.1,10.3µM*,0.2%,-15.1%
CCc1ccc(C2=CC(c3cccc(C)c3)n3c(nc4ccccc43)N2)cc1 (configuration not stated),x,x,-0.4%,-17.6%
COc1ccc(NC(=O)Nc2sc3nc4n(c(=O)c3c2C)CCC(C)CC4)cc1OC (configuration not stated),x,-19.1%,6.4%,1.9%
CC(C)Cn1nc(NC(=O)c2ccco2)c2cc3ccccc3nc21,7.6,16.4µM*,4.9%,20.3%
